Experimental data reported in PubChem BioAssay (NCI).
The panel holds about 79,000 compounds, 15% with a hit somewhere; the sample as a whole holds those more often. Activity calls are given as the source filed them. Rule as the data show it: active = growth inhibition above about 70%; inactive = the rest.

Tests used:
[1] = NCI Yeast Anticancer Drug Screen. Data for the rad52 strain (AID 147);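 also: 0% = growth of vehicle-treated control cultures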; conditions: S. cerevisiae rad52 mutant growth inhibition, stronger effect = higher value
How it was run: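 The repair-mutant yeast strain was incubated with compounds, then growth was read and inhibition derived relative to vehicle.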

[2] = NCI Yeast Anticancer Drug Screen. Data for the wt1 strain (AID 149);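 also: 0% = growth of vehicle-treated wt1 cultures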; conditions: S. cerevisiae wt1 strain (SPY 50644) growth inhibition, stronger effect = higher value
How it was run: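 Vehicle-normalised growth inhibition; strain wt1; compound exposure.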

[3] = NCI Yeast Anticancer Drug Screen. Data for the rad50EPP+ strain (AID 151);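 also: 0% = growth of vehicle-treated control cultures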; conditions: S. cerevisiae rad50 mutant strain, stronger effect = higher value
How it was run: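 Vehicle-normalised growth inhibition; rad50EPP+ yeast strain, altered in DNA damage repair, compound-treated.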

[4] = NCI Yeast Anticancer Drug Screen. Data for the mgt1 strain (AID 153); conditions: S. cerevisiae mgt1 mutant growth inhibition, stronger effect = higher value
How it was run: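 Vehicle-normalized growth inhibition is determined in mgt1 yeast, a strain selected for a defined alteration in DNA repair or cell cycle control.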

[5] = NCI Yeast Anticancer Drug Screen. Data for the rad50 strain (AID 155);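 also: 0% = growth of vehicle-only cultures of the same strain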; conditions: S. cerevisiae rad50 strain growth inhibition, stronger effect = higher value
How it was run: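 A DNA repair-deficient yeast mutant serves as the test organism; compound-induced growth inhibition is calculated against vehicle-treated cells.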

[6] = NCI Yeast Anticancer Drug Screen. Data for the mec2-1 strain (AID 157); conditions: S. cerevisiae mec2-1 strain, stronger effect = higher value
How it was run: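 Mutant yeast (mec2-1) grown with compound; growth inhibition relative to vehicle control reported.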

[7] = NCI Yeast Anticancer Drug Screen. Data for the rad14 strain (AID 159);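 also: 0% = growth of vehicle-treated control cultures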; conditions: S. cerevisiae rad14 strain growth inhibition, stronger effect = higher value
How it was run: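 Vehicle-treated cultures served as the baseline for growth inhibition of a DNA repair-mutant yeast strain exposed to each compound.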

[8] = NCI Yeast Anticancer Drug Screen. Data for the sgs1 mgt1 strain (AID 161);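 also: 0% = growth of cultures given vehicle only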; conditions: S. cerevisiae sgs1 mgt1 strain, stronger effect = higher value
How it was run: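 Growth of a repair-deficient yeast mutant was monitored after compound treatment and expressed as inhibition relative to vehicle-treated cultures.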

[9] = NCI Yeast Anticancer Drug Screen. Data for the CLN2oe strain (AID 163);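 also: 0% = growth of vehicle-only control cultures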; conditions: S. cerevisiae CLN2oe strain, stronger effect = higher value
How it was run: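 Compounds are applied to yeast harbouring a defined cell-cycle control change; reduced growth compared with vehicle-treated controls gives the value.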

[10] = NCI Yeast Anticancer Drug Screen. Data for the cln2 rad14 strain (AID 165);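 also: 0% = growth equal to vehicle treated cultures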; conditions: S. cerevisiae cln2 rad14 strain, stronger effect = higher value
How it was run: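 Readout is yeast growth inhibition versus vehicle-treated controls, using a strain with cln2 and rad14 alterations exposed to compound.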

[11] = NCI Yeast Anticancer Drug Screen. Data for the bub3 strain (AID 167); conditions: S. cerevisiae bub3 mutant strain, stronger effect = higher value
How it was run: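 Inhibition values come from growth of compound-treated mutant yeast normalised to vehicle-treated controls.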

[12] = NCI Yeast Anticancer Drug Screen. Data for the wt2 strain (AID 169);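 also: 0% = growth of vehicle-treated yeast cultures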; conditions: S. cerevisiae wt2 strain growth inhibition, stronger effect = higher value
How it was run: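 Against vehicle-treated controls, the growth of yeast exposed to each compound was compared, and the inhibition was recorded.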

[13] = NCI Yeast Anticancer Drug Screen. Data for the mlh1 strain (AID 171);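 also: 0% = growth of vehicle-treated control cultures of the same strain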; conditions: S. cerevisiae mlh1 strain growth inhibition, stronger effect = higher value
How it was run: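 Measured: yeast growth. Reference: vehicle-treated controls. Organism: strain with a defined alteration affecting DNA damage repair or cell cycle control, treated with compound.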

[14] = NCI Yeast Anticancer Drug Screen. Data for the sgs1 strain (AID 173);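 also: 0% = growth of vehicle-only control cultures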; conditions: S. cerevisiae sgs1 mutant, stronger effect = higher value
How it was run: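 Each compound was added to cultures of the altered yeast strain. Growth was recorded, and inhibition was derived by comparison with vehicle controls.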

[15] = NCI Yeast Anticancer Drug Screen. Data for the mlh1 rad18 strain (AID 175); conditions: S. cerevisiae mlh1 rad18 strain growth inhibition, stronger effect = higher value
How it was run: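 Genetically defined yeast (DNA repair-deficient) exposed to compounds; growth inhibition determined relative to vehicle.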

[16] = NCI Yeast Anticancer Drug Screen. Data for the rad18 strain (AID 177); conditions: S. cerevisiae rad18 mutant growth inhibition, stronger effect = higher value
How it was run: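 Vehicle-treated cultures served as the baseline for scoring compound-induced growth inhibition in DNA-repair-mutant yeast.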

[17] = at 5.0 µM (retest, dose inferred, filed as 0.5)
[18] = at 50.0 µM (retest, dose inferred, filed as 5.0)

Measured: growth inhibition

CSc1nnc(SC)nn1
inactive: [1]; at 1.2 µM 1% | [1]; at 3.7 µM 7% | [1]; at 11.0 µM 0% | [1]; at 33.0 µM 52% | [2]; at 1.2 µM -4% | [2]; at 3.7 µM -5% | [2]; at 11.0 µM -14% | [2]; at 33.0 µM 22% | [3]; at 1.2 µM 6% | [3]; at 3.7 µM 4% | [3]; at 11.0 µM -2% | [3]; at 33.0 µM 26% | [4]; at 1.2 µM 8% | [4]; at 3.7 µM 4% | [4]; at 11.0 µM 13% | [5]; at 1.2 µM -13% | [5]; at 3.7 µM -3% | [5]; [17] 51% | [5]; at 11.0 µM -2% | [5]; at 33.0 µM 45% | [6]; at 1.2 µM 9% | [6]; at 3.7 µM 1% | [6]; [17] 57% | [6]; at 11.0 µM 16% | [7]; at 1.2 µM -10% | [7]; at 3.7 µM 0% | [7]; at 11.0 µM 34% | [8]; [17] -10% | [9]; at 1.2 µM 12% | [9]; at 3.7 µM -6% | [9]; at 11.0 µM 15% | [9]; at 33.0 µM 31% | [10]; [17] 57% | [11]; at 1.2 µM 11% | [11]; at 3.7 µM 27% | [11]; [17] 34% | [11]; at 11.0 µM 65% | [12]; at 1.2 µM 9% | [12]; at 3.7 µM 5% | [12]; at 11.0 µM 3% | [12]; at 33.0 µM 38% | [13]; at 1.2 µM -2% | [13]; at 3.7 µM 6% | [13]; at 11.0 µM 15% | [13]; at 33.0 µM 55% | [14]; at 1.2 µM -2% | [14]; at 3.7 µM 3% | [14]; at 11.0 µM 0% | [14]; at 33.0 µM 44% | [15]; [17] 58% | [16]; at 1.2 µM -4% | [16]; at 3.7 µM 11% | [16]; at 11.0 µM 12% | [16]; at 33.0 µM 67%
active: [1]; at 100.0 µM 98% | [2]; at 100.0 µM 99% | [3]; at 100.0 µM 98% | [4]; at 33.0 µM 72% | [4]; at 100.0 µM 98% | [5]; [18] 98% | [5]; at 50.0 µM 82.2% | [5]; at 100.0 µM 96% | [6]; at 33.0 µM 77% | [6]; [18] 97% | [6]; at 50.0 µM 77.8% | [6]; at 100.0 µM 99% | [7]; at 33.0 µM 77% | [7]; at 100.0 µM 98% | [8]; [18] 99% | [8]; at 50.0 µM 82.8% | [9]; at 100.0 µM 98% | [10]; [18] 95% | [10]; at 50.0 µM 87.7% | [11]; at 33.0 µM 90% | [11]; [18] 98% | [11]; at 50.0 µM 93.1% | [11]; at 100.0 µM 99% | [12]; at 100.0 µM 99% | [13]; at 100.0 µM 99% | [14]; at 100.0 µM 98% | [15]; [18] 99% | [15]; at 50.0 µM 70.8% | [16]; at 100.0 µM 98%
